The record followed here is the supplement of paper PMC10037445.

In assay [1] the test system is RAW-Dual. Put plainly: IRF Lucia reporter activity, fold change vs agonist alone; higher = enhanced IRF activity. The note with it: library stock concentration (final ~1000-fold dilution): 10 mM; cytotoxicity flag (confluency mask): not cytotoxic; agonist: MPLA (TLR4) […]. In outline: (§1)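 Reporter activity is given as fold change relative to agonist-alone wells. To measure it, 50 nL of library stock was pin-tooled onto RAW-Dual macrophages (50,000 cells/well, DMEM, 384-well plates), a PRR agonist followed 1 h later, and cells stayed at 37 °C, 5% CO2. Twenty hours on, supernatant was assayed for IRF (QuantiLuc luminescence) and NF-κB (QuantiBlue, 620 nm absorbance), and wells under 70% of agonist-control IncuCyte confluency in both mask sets were marked cytotoxic.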

Assay [2] deals with RAW-Dual. Put plainly: IRF Lucia reporter activity, fold change vs agonist alone; cytotoxicity flag (confluency mask): not cytotoxic; higher = enhanced IRF activity. The essentials: as §1
The mark [3] stands for this setting: agonist: 3'3'-cGAMP (STING) 10 ug/mL.

In all, about 2,900 compounds were measured (“IRF Lucia reporter activity, fold change vs agonist alone”: median about 0.9, highest 2% from about 2.8 on). For the sample, the highest values were picked, then their nearest neighbours and some compounds at random.

Regarding `Cc1ccc(Nc2nccc(N(C)c3ccc4c(C)n(C)nc4c3)n2)cc1S(N)(=O)=O.Cl`, the “IRF Lucia reporter activity” value in the assay with RAW-Dual [1] was 0.646.
For `Cc1ccc(Nc2nccc(N(C)c3ccc4c(C)n(C)nc4c3)n2)cc1S(N)(=O)=O.Cl` (library stock concentration (final ~1000-fold dilution): 10 mM), the figures for the “IRF Lucia reporter activity” value in the assay with RAW-Dual [2] (setting [3]) and with RAW-Dual [2] (agonist: LPS (TLR4) 0.1 ug/mL) were 0.0722 and 0.446, respectively.
Consider `COC(=O)C(CC(C)C)NC(=O)c1ccc(NCC(N)CS)cc1-c1cccc2ccccc12.O=C(O)C(F)(F)F` (stereo unspecified), for which, in the assay on RAW-Dual [1], the “IRF Lucia reporter activity” value came out at 0.882.
Turning to `COC(=O)C(CC(C)C)NC(=O)c1ccc(NCC(N)CS)cc1-c1cccc2ccccc12.O=C(O)C(F)(F)F` (stereo unspecified) (library stock concentration (final ~1000-fold dilution): 10 mM), the “IRF Lucia reporter activity” value with RAW-Dual [2] (setting [3]) came out at 0.0714; with RAW-Dual [2] (agonist: LPS (TLR4) 0.1 ug/mL), 0.736.
As to `N#Cc1ccc2[nH]c(O)c(-c3ccc(CN4CCOCC4)cn3)c2c1` (library stock concentration (final ~1000-fold dilution): 10 mM), the “IRF Lucia reporter activity” value stood at 0.996 with RAW-Dual [2] (setting [3]) and 0.903 in the assay with RAW-Dual [2] (agonist: LPS (TLR4) 0.1 ug/mL).
Take `OCCn1cc(-c2ccc3c(c2)CC/C3=N\O)c(-c2ccncc2)n1`: the “IRF Lucia reporter activity” value in the assay with RAW-Dual [1] amounted to 0.784.
With `CC(C)CCn1c(CN2CCN(C(=O)C3CC3)CC2)nc2c1c(=O)n(C)c(=O)n2C` (library stock concentration (final ~1000-fold dilution): 10 mM), the “IRF Lucia reporter activity” value in the assay on RAW-Dual [2] (setting [3]) was determined as 0.987; in the assay with RAW-Dual [2] (agonist: LPS (TLR4) 0.1 ug/mL), 0.989.
For `N#Cc1ccc2[nH]c(O)c(-c3ccc(CN4CCOCC4)cn3)c2c1`, the “IRF Lucia reporter activity” value in the assay on RAW-Dual [1] was found to be 1.01.
With `N#Cc1ccc(-c2c(-c3ncn[nH]3)sc(N3CCOCC3)c2C#N)c(F)c1` (library stock concentration (final ~1000-fold dilution): 10 mM), the “IRF Lucia reporter activity” value with RAW-Dual [2] (setting [3]) came to 0.455; in the assay with RAW-Dual [2] (agonist: LPS (TLR4) 0.1 ug/mL), 10.2.
For the compound `N#Cc1cccc(-c2c[nH]c3ncnc(N4CCOCC4)c23)c1` (library stock concentration (final ~1000-fold dilution): 10 mM), the figures for the “IRF Lucia reporter activity” value in the assay on RAW-Dual [2] (setting [3]) and in the assay with RAW-Dual [2] (agonist: LPS (TLR4) 0.1 ug/mL) were 0.11 and 0.291, respectively.
On to `CCS(=O)(=O)O.COC(=O)c1ccc2c(c1)NC(=O)/C2=C(\Nc1ccc(N(C)C(=O)CN2CCN(C)CC2)cc1)c1ccccc1`, for which the “IRF Lucia reporter activity” value in the assay on RAW-Dual [1] was determined as 0.215.
As for `CCS(=O)(=O)O.COC(=O)c1ccc2c(c1)NC(=O)/C2=C(\Nc1ccc(N(C)C(=O)CN2CCN(C)CC2)cc1)c1ccccc1` (library stock concentration (final ~1000-fold dilution): 10 mM), the “IRF Lucia reporter activity” value in the assay on RAW-Dual [2] (setting [3]) amounted to 0.0841; in the assay on RAW-Dual [2] (agonist: LPS (TLR4) 0.1 ug/mL), 0.246.
Regarding `Cc1nnc(NC(=O)c2nc(S(=O)(=O)Cc3ccc(F)cc3)ncc2Cl)s1` (library stock concentration (final ~1000-fold dilution): 10 mM), the “IRF Lucia reporter activity” value in the assay with RAW-Dual [2] (setting [3]) was 0.0452; in the assay on RAW-Dual [2] (agonist: LPS (TLR4) 0.1 ug/mL), 0.308.
The corresponding values for `NC1C(O)OC(CO)C(O)C1O` (stereo unspecified) (library stock concentration (final ~1000-fold dilution): 10 mM) are 0.143 and 0.267.
The corresponding values for `CC(C)=CCC[C@](C)(O[C@@H]1O[C@H](CO)[C@@H](O)C(O)[C@H]1O)[C@H]1CC[C@]2(C)[C@H]1[C@H](O)CC1[C@@]3(C)CC[C@H](O)C(C)(C)[C@@H]3[C@@H](O[C@@H]3O[C@H](CO)[C@@H](O)[C@H](O)[C@H]3O[C@@H]3O[C@@H](C)[C@H](O)[C@@H](O)[C@H]3O)C[C@]12C` (stereo partly specified) (library stock concentration (final ~1000-fold dilution): 10 mM) are 1.16 and 1.03.
For `CCCCCCCCCCCCCC(=S)NCCCCC(NC(=O)OCc1ccccc1)C(=O)Nc1ccccc1` (stereo unspecified) (library stock concentration (final ~1000-fold dilution): 10 mM), in that order: 0.949 and 1.09.
Consider `CN(C)CCOc1ccc(-c2nc(-c3ccncc3)c(-c3ccc4c(c3)CC/C4=N\O)[nH]2)cc1` (library stock concentration (final ~1000-fold dilution): 10 mM), for which the “IRF Lucia reporter activity” value came out at 0.992 with RAW-Dual [2] (setting [3]) and 3.04 with RAW-Dual [2] (agonist: LPS (TLR4) 0.1 ug/mL).
Turning to `CN(C)CCOc1ccc(-c2nc(-c3ccncc3)c(-c3ccc4c(c3)CC/C4=N\O)[nH]2)cc1`, the “IRF Lucia reporter activity” value in the assay with RAW-Dual [1] was found to be 1.04.
`COc1ccc2cc(-c3[nH]c(-c4ccc(S(C)=O)cc4)nc3-c3ccncc3)ccc2c1` (stereo unspecified) (library stock concentration (final ~1000-fold dilution): 10 mM): the “IRF Lucia reporter activity” value in the assay with RAW-Dual [2] (setting [3]) was determined as 0.0441; with RAW-Dual [2] (agonist: LPS (TLR4) 0.1 ug/mL), 0.466.
For the compound `OCCn1cc(-c2ccc3c(c2)CC/C3=N\O)c(-c2ccncc2)n1` (library stock concentration (final ~1000-fold dilution): 10 mM), the figures for the “IRF Lucia reporter activity” value in the assay on RAW-Dual [2] (setting [3]) and with RAW-Dual [2] (agonist: LPS (TLR4) 0.1 ug/mL) were 0.614 and 0.658, respectively.
Take `COc1ccc2cc(-c3[nH]c(-c4ccc(S(C)=O)cc4)nc3-c3ccncc3)ccc2c1` (stereo unspecified): in the assay with RAW-Dual [1], the “IRF Lucia reporter activity” value was found to be 0.798.
In the case of `CN1CCC(CNc2ccc3ncc(-c4cccc(OC(F)(F)F)c4)n3n2)CC1`, the “IRF Lucia reporter activity” value in the assay on RAW-Dual [1] turned out to be 1.07.
As to `CN1CCC(COc2cnc(-c3cccc(Cn4nc(-c5cccc(C#N)c5)ccc4=O)c3)nc2)CC1` (library stock concentration (final ~1000-fold dilution): 10 mM), the figures for the “IRF Lucia reporter activity” value in the assay on RAW-Dual [2] (setting [3]) and in the assay with RAW-Dual [2] (agonist: LPS (TLR4) 0.1 ug/mL) were 0.676 and 3.96, respectively.
Regarding `CN1CCC(COc2cnc(-c3cccc(Cn4nc(-c5cccc(C#N)c5)ccc4=O)c3)nc2)CC1`, the “IRF Lucia reporter activity” value in the assay on RAW-Dual [1] came out at 1.37.
As to `CN1CCC(CNc2ccc3ncc(-c4cccc(OC(F)(F)F)c4)n3n2)CC1` (library stock concentration (final ~1000-fold dilution): 10 mM), the “IRF Lucia reporter activity” value with RAW-Dual [2] (setting [3]) turned out to be 1.03; in the assay on RAW-Dual [2] (agonist: LPS (TLR4) 0.1 ug/mL), 0.089.
